Results filed as inconclusive are left out. Calls of active or inactive are those of the source. Calls come from the whole dose curve; as a rule, active = well fitted inhibition curve with a large enough effect; inconclusive = small, poorly fitted or top-dose-only effect; inactive = flat fitted curve, though single readings scatter. Where a SMILES comes first, the peptide text is derived from it. Bridges are numbered along the chain shown (N, C = ends). [ ]: non-standard residue; d: D form. dPhe(4-Cl) = N[C@H](Cc1ccc(Cl)cc1)C(=O)O; d2Nal = N[C@H](Cc1ccc2ccccc2c1)C(=O)O; NMeY = CN[CH](Cc1ccc(O)cc1)C(=O)O; dCit = NC(=O)NCCC[C@@H](N)C(=O)O; d3Pal = N[C@H](Cc1cccnc1)C(=O)O
% is set by controls: 0 for no effect and ±100 for the full control effect; potency is the fitted concentration of half-maximal effect.

In the assay the test system is HEK293. The assay is described as follows: Cytotoxic Profiling of Annotated Libraries Using Quantitative High-Throughput Screening (AID 1296008). Note: nearly all actives have a fitted effect of over 60% in size. Particulars: Five cell lines viability, CellTiter-Glo ATP luminescence, 48-72 h; max response: active compounds read low. The source says:
Cell-based phenotypic screening is a commonly used approach to discover biological pathways, novel drug targets, chemical probes and high-quality hit-to-lead molecules. Many hits identified from high-throughput screening campaign are ruled out through a series of follow-up potency, selectivity/specificity, and cytotoxicity assays. Prioritization of molecules with little or no cytotoxicity for a more in-depth downstream evaluation influence the future direction of projects, so cytotoxicity profiling of the screening libraries at early stage is essential for increasing the likelihood of candidate success. […] For the annotated library, we also examined the primary targets and mechanistic pathways regularly associated with cell death. To our knowledge, this is the first study to use high-throughput screening to profile large libraries for cytotoxicity assessment in both normal and cancer cell lines. In summary, the results generated here constitutes a valuable resource for the scientific community and provides insight on identifying cytotoxic compounds with particular mechanisms of action, and prioritizing compounds with suitable cytotoxicity profile for further evaluation.
A pintool (Kalypsys) was used to transfer 23 nL of compound solution to the 1536-well assay plates. After 48 or 72 hr incubation at 37 degree Celsius, 5% CO2 and 95% humidity, 2.5 uL of CellTiter-Glo (Promega) was dispensed into each well using a dispenser (Aspect Automation, St. Paul, MN) with solenoid valves (Lee Valves, Westbrook CT). Plates were left at room temperature for 10 min before imaging the ATP-coupled luminescence using a ViewLux microplate imager (PerkinElmer, Waltham, MA).
On to `CC(=O)C=C=C1C(C)(C)CC(O[C@@H]2O[C@H](CO)[C@@H](O)[C@H](O)[C@H]2O)CC1(C)O` (stereo not given in full), for which the call was inactive.
In the case of `COc1ccc(Cl)c(Nc2nc3ccccc3nc2NS(=O)(=O)c2cccc(NC(=O)C(C)(C)N)c2)c1`, the max response is -13.5% (inactive).
The same measure, in the same setting: to `Cc1cc(C(=O)N2CCCCc3ccccc32)ccc1CNC(=O)N1CCC[C@H]1C(=O)N(C)C` belongs -0.739% (inactive).
Consider `C/C=C/C=C/[C@@H]1O[C@](O)([C@H](CC)C(=O)NC/C=C/C=C(\C)[C@@H](OC)[C@@H](C)C2OC(/C=C/C=C/C=C(\C)C(=O)c3c(O)cc[nH]c3=O)[C@H](O)[C@@H]2O)[C@H](O)[C@H](O)C1(C)C` (stereo not given in full), for which the max response is 1.43% (inactive).
Same read-out and setting: to `COC(=O)C1=CO[C@@H](O)C2C(CO)=CCC12` (stereo not given in full) belongs 4.75% (inactive).
The same measure, in the same setting: to `CC1=CC(=O)[C@H]2C(C)(C)CCC[C@]2(C)[C@@]1(O)CO` belongs -15.2% (inactive); to `CC1OC(OC2C(CO)OC(OCC3OC(OC(=O)C45CCC(C)(C)CC4C4=CCC6C7(C)CCC(OC8OC(CO)C(O)C(OC9OC(CO)C(O)C(O)C9O)C8O)C(C)(C)C7CCC6(C)C4(C)CC5)C(O)C(O)C3O)C(O)C2O)C(O)C(O)C1OC1OC(CO)C(O)C(O)C1O` (stereo not given), -0.594% (inactive).
Consider `Cc1c(C(=O)Nc2ccc(N3CC(C)OC(C)C3)nc2)cccc1-c1ccc(OC(F)(F)F)cc1` (stereo not given), for which the Potency is 9200 nM (active).
For the compound `COC(=O)C1=CO[C@@H](O[C@@H]2O[C@H](CO)[C@@H](O)[C@H](O)[C@H]2O)[C@@H]2C(CO)=CC[C@]12O`, the compound was classed as inactive.
On to `CC(C)(O)c1ccc2c(c1)C(O)C[C@H]1[C@](C)(C(=O)O)CCC[C@]21C` (stereo not given in full), for which the max response is 0.619% (inactive).
Consider `CC1(C=O)CC[C@]2(C(=O)O[C@@H]3O[C@H](CO)[C@@H](O)[C@H](O)[C@H]3O)CC[C@]3(C)C(=CCC4[C@@]5(C)C[C@H](O)[C@H](O[C@@H]6OC[C@@H](O)[C@H](O)[C@H]6O)[C@@](C)(CO)C5CC[C@]43C)C2C1` (stereo not given in full), for which the max response is -6.07% (inactive).
`O=C1NC2CCc3nc4ccccc4c(=O)n3C2=Nc2ccccc21` (stereo not given): the max response was -3.35% (inactive).
Consider `Cn1c(=O)n(-c2ccc(C(C)(C)C#N)cc2)c2c3cc(C#Cc4cccnc4)ccc3ncc21`, for which the Potency is 89.3 nM (active).
Turning to `Cc1cn(C2C=CC(CO)O2)c(=O)[nH]c1=O` (stereo not given), the max response is -22.8% (inactive).
Take `CC(O)/C=C/C1(O)C(C)C(O[C@@H]2O[C@H](CO)[C@@H](O)[C@H](O)[C@H]2O)C(O)CC1(C)C` (stereo not given in full): the compound was classed as inactive.
As to `CCn1c(=O)c(-c2ccn[nH]2)cc2c(C)nc(N)nc21`, the Potency was 4610 nM (active).
The same measure, in the same setting: to `COc1cc(OC)cc(C(=O)Nc2ccc(Cl)c(-c3nc4ccc(N(C)C)cc4[nH]3)c2)c1` belongs 10300 nM (active); to `C[C@@H]1C[C@@H]2O[C@H]2/C=C\C=C\C(=O)Cc2c(Cl)c(O)cc(O)c2C(=O)O1`, 286 nM (active).
As for `COC(=O)C[C@H]1C(C)(C)[C@H](OC(=O)C(C)C)[C@@]2(O)C(=O)[C@]1(C)C1CC[C@]3(C)C(CC(=O)O[C@H]3c3ccoc3)[C@]13O[C@@H]32` (stereo not given in full), the max response was -5.5% (inactive).
Still for that read-out and setting: the value for `O=C1CCC=CC1(O)C(=O)OCc1ccccc1O[C@@H]1O[C@H](CO)[C@@H](O)[C@H](O)[C@H]1O` (stereo not given in full) was -24.1% (inactive).
On to `O=C(O)Cc1cn(C2OCC(O)C(O)C2O[C@@H]2O[C@H](CO)[C@@H](O)[C@H](O)[C@H]2O)c2ccccc12` (stereo not given in full), for which the max response is 0.817% (inactive).
The same measure, in the same setting: to `C[C@@H]1CCC/C=C/[C@H]2CC(=O)C[C@@H]2[C@@H](O)/C=C/C(=O)O1` belongs -12% (inactive); to `CC1(C)CCCC2(C)C1CC(=O)C13CC(CCC12)C(O)(CO)C3` (stereo not given), 0.204% (inactive).
On to `COc1ccc(-c2cnc3ccc(NCc4ccc(S(N)(=O)=O)cc4)nn23)cc1OC`, for which the max response was -0.271% (inactive).
The same measure, in the same setting: to `C[C@@H]1O[C@@H](O[C@H]2[C@H](O[C@H]3[C@H](O[C@H]4CC[C@@]5(C)C(CC[C@]6(C)C5CC=C5[C@@H]7CC(C)(C)CC[C@]7(C(=O)O[C@@H]7O[C@H](CO)[C@@H](O[C@@H]8O[C@@H](C)[C@H](O)[C@@H](O)[C@H]8O)[C@H](O)[C@H]7O)CC[C@]56C)C4(C)C)OC[C@H](O)[C@@H]3O)O[C@H](CO)[C@@H](O)[C@@H]2O)[C@H](O)[C@H](O)[C@H]1O` (stereo not given in full) belongs -93.1% (inactive); to `Cc1csc(NC(=O)c2ccc(COc3cccc(Cl)c3)o2)n1`, -17.1% (inactive); to `CC(C)S(=O)(=O)N[C@H]1CCOC[C@@H]1c1ccc(-c2ccc(C#N)s2)cc1`, -111% (inactive).
On the same count and under the same terms, the value for `CCC(C)C1NC(=O)C2CCCN2C(=O)C(NC(C)=O)C(C)OC(=O)C(Cc2ccc(OC)cc2)N(C)C(=O)C2CCCN2C(=O)C(C(C)C)NC1=O` (stereo not given) (Ac-TPIVP[NMeY](Me); ester 1-C; configuration not given here) was -18.8% (inactive); that for `CC(=O)N[C@H](Cc1ccc2ccccc2c1)C(=O)N[C@H](Cc1ccc(Cl)cc1)C(=O)N[C@H](Cc1cccnc1)C(=O)N[C@@H](CO)C(=O)N[C@@H](Cc1ccc(O)cc1)C(=O)N[C@H](CCCNC(N)=O)C(=O)N[C@@H](CC(C)C)C(=O)N[C@@H](CCCN=C(N)N)C(=O)N1CCC[C@H]1C(=O)N[C@H](C)C(N)=O` (Ac-[d2Nal][dPhe(4-Cl)][d3Pal]SY[dCit]LRP[dA]-NH2) was -0.834% (inactive); that for `COC(=O)[C@@H](O)[C@H]1[C@@]2(C)CC3(O)[C@@H](C(=O)[C@H]2O)[C@]24O[C@]25CC(=O)O[C@@H](c2ccoc2)[C@]5(C)CCC4[C@]13C` (stereo not given in full) was -0.209% (inactive).
The same measure, in the same setting: to `COc1ccc([C@@H]2OC[C@H]3[C@@H]2CO[C@@H]3c2ccc(OC3OC(CO)C(O)C(O)C3O)c(OC)c2)cc1OC` (stereo not given in full) belongs -3.32% (inactive); to `CC(=O)O[C@H]1C[C@@]2(C)[C@@H](CC[C@H]3[C@@]4(C)C=CC(=O)[C@@H](C)[C@@H]4[C@H](O)C(=O)[C@@]32C)/C1=C(/CCC=C(C)C)C(=O)O`, -6.72% (inactive).
Take `O=C(/C=C\n1cnc(-c2cc(C(F)(F)F)cc(C(F)(F)F)c2)n1)N1CC(F)(F)C1`: the Potency is 1300 nM (active).
As for `CCNC(=O)C1OC(n2cnc3c(N)nc(NCCc4ccc(CCC(=O)O)cc4)nc32)C(O)C1O` (stereo not given), the max response was 0.517% (inactive).
The same measure, in the same setting: to `C[C@H](N)C(=O)N[C@@H](Cc1ccc(O)cc1)C(=O)N1CCC[C@H]1C(=O)NCC(=O)N[C@@H](CCCCN)C(=O)N[C@@H](Cc1ccccc1)C(N)=O` belongs 2.75% (inactive); to `COc1cc(Br)c(S(=O)(=O)Nc2ccc(C(F)(F)F)c(O[C@@H]3CCN(C)C3)c2)cc1OC`, -36.5% (inactive).
With `COc1c/c(=C2\C=c3ccccc3=N2)[nH]/c1=C\c1[nH]c(C)cc1C`, the Potency is 1300 nM (active).
For `Cc1cc(C(=O)Nc2cccc(C(=O)Nc3cccc(C(F)(F)F)c3)c2)on1`, the max response is 2.99% (inactive).
Consider `Nc1nc2c(ncn2[C@@H]2O[C@@H]3COP(=O)(O)O[C@H]3[C@H]2O)c(=O)[nH]1`, for which the max response is -4.75% (inactive).
In the case of `C=C1C(O)CC2C(C(=O)O)=COC(O[C@@H]3O[C@H](COC(=O)/C=C/c4ccc(O)cc4)[C@@H](O)[C@H](O)[C@H]3O)C12` (stereo not given in full), the compound was called inactive.

The values are drawn from PubChem BioAssay (NCATS).
